PubChem BioAssay AID940 (Emory University Molecular Libraries Screening Center, 2007)
“And” between values parts separate entries of the source, which are not always exact repeats. Equal entries are not always repeated. Hit rate of the full screen: of about 260,000 compounds, about 2,200 (0.85%) were called active.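 Rule for the calls: active = compounds whose cAMP rise, as percent of the full-agonist control response, exceeds 60; inactive = the rest.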 Only a selection was taken, and actives are over-represented in it overall. A structure can be active in one record and inactive in another.

Target: Prostaglandin E2 receptor EP2 subtype (Homo sapiens) (UniProt P43116)
Sequence (P43116 whole entry, looked up): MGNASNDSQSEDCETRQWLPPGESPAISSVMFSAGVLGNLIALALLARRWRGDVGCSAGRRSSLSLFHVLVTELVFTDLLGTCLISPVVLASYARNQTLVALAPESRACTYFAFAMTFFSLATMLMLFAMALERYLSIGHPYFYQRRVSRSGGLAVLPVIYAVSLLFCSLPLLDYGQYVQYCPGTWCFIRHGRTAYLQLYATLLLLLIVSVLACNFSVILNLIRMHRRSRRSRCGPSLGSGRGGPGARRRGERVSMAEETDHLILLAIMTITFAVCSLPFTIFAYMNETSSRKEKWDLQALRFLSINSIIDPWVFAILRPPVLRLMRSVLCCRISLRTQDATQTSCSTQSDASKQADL
Assay: EP2 receptor modulators, cAMP readout, primary screen, cell-based, HTRF cAMP, PGE2 stimulation (AID 940);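 note: rat C6 glioma line stably carrying human EP2 under a CMV promoter; the protocol text gives 20 µM as final concentration; 100% = response of wells given 1 µM PGE2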
Details: EP2-expressing cells, cAMP HTRF FRET, PGE2 co-stimulation; at 25 µM; stronger effect = higher value

Row | SMILES | induction
1 | CC(c1ccccc1)(c1ccccc1)c1ccncc1 | 61.2% (active)
2 | C=CCc1cc(CN2C3CCC2CC(O)(c2nccn2C)C3)cc(OCC)c1O (stereo not given) | -31.8% (inactive)
3 | N#CC1=C(N)Oc2c(c(=O)oc3ccccc23)C1c1cc2c(cc1Cl)OCO2 (stereo not given) | 0.48% (inactive)
4 | C[N+]1(C)CCOC(O)(c2ccc(-c3ccc(C4(O)C[N+](C)(C)CCO4)cc3)cc2)C1 (stereo not given) | 27.6% (inactive) and 76.2% (active)
5 | O=C(CN1C2CCC1CC(O)(c1ccco1)C2)NCc1ccccc1 (stereo not given) | -18.4% (inactive)
6 | O=C1CCCN1C(=O)c1cc(Cl)cc(Cl)c1 | -0.43% (inactive)
7 | COc1ccccc1/C=C/CN1C2CCC1CC(O)(c1ccccc1F)C2 (stereo not given) | -60.2% (inactive)
8 | O=C(CN1C2CCC1CC(O)(c1ccccn1)C2)N1c2ccccc2Sc2ccccc21 (stereo not given) | 8.29% (inactive)
9 | Cc1cccc2cc(CN(Cc3ccco3)C3(c4nnnn4C4CCCC4)CCCCC3)c(=O)[nH]c12 | 24.8% (inactive)
10 | OC12CCCCC1CN(Cc1ccnc3ccccc13)CC2 (stereo not given) | -29.6% (inactive)
